Data published in PubChem BioAssay (NCATS).
The source made the active and inactive calls. No rule for the calls is given here.

These compounds were tested on HIV-1 nucleocapsid protein NCp7 (binding to TG oligonucleotide) (assay: HIV Nucleocapsid (AID 346;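 also: potency is for inhibitors that block NC binding and lower polarization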)). Details: HIV-1 NC / fluorescein-TGTGTGTG probe, fluorescence polarization.
Outline: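 NCp7 100 nM + fluorescein TG4xF 10 nM; Hepes pH 7.5/250mM NaCl/1uM ZnCl2/0.004% PEG 20000; 1 hr RT; FP, 45 s exposure; oligo-only wells as negative control.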
Potency is read from the fitted curve at half-maximal effect.

Row | SMILES | Potency
1 | COc1ccc(-c2nc3cnc(Oc4cccc(Cl)c4)nc3n(CCC#N)c2=O)cc1 | > 20 µM (inactive)
2 | COC(=O)N1CCC2(CC1)CN(c1cccc(-c3ccccc3)c1)C2 | > 20 µM (inactive)
3 | CN(C)c1ncc2ncc(=O)n(C)c2n1 | > 20 µM (inactive)
4 | COc1ccc(C(=O)N2CCC3(CC2)CN(c2cccc(-c4ccccc4)c2)C3)cc1 | > 20 µM (inactive)
5 | COc1cccc(-c2ccc3ncnc(N4CCN(C)CC4)c3c2)c1 | > 20 µM (inactive)
6 | COC(=O)N1CCC2(CCCN(Cc3nccs3)C2)CC1 | > 20 µM (inactive)
7 | CN1CCN(c2ncc3nc(-c4ccccc4)c(=O)n(C4CC4)c3n2)CC1 | > 20 µM (inactive)
8 | CN(C)c1ncc2nc(-c3ccccc3)c(=O)n(C[C@H]3CCCO3)c2n1 | > 20 µM (inactive)
9 | CN(C)C(=O)c1ccc(-c2ccc3ncnc(N(C)C)c3c2)cc1 | > 20 µM (inactive)
10 | Cn1c(=O)c(-c2ccc(Cl)cc2)nc2cnc(Oc3ccccc3)nc21 | > 20 µM (inactive)
11 | O=C(Oc1ccccc1)N1CCC2(CCCN(c3ccncc3)C2)CC1 | > 20 µM (inactive)
12 | COC(=O)N1CCC2(CCN(C(=O)NC(C)C)CC2)CC1 | > 20 µM (inactive)
13 | COc1ccc(NC(=O)N2CCC3(CC2)CCN(C(=O)c2cc(C(F)(F)F)cc(C(F)(F)F)c2)CC3)cc1 | > 20 µM (inactive)
14 | COc1ncc2nc(CCc3ccccc3)c(=O)n(Cc3ccc(F)cc3)c2n1 | > 20 µM (inactive)
15 | CN(C)c1ccc(-c2cncnc2NCc2cccnc2)cc1 | > 20 µM (inactive)
16 | O=C(Nc1cccc(F)c1)N1CCCC2(CCN(C(=O)c3cc(C(F)(F)F)cc(C(F)(F)F)c3)CC2)C1 | > 20 µM (inactive)
17 | O=c1c(-c2cc(F)cc(F)c2)nc2cnc(N3CCOCC3)nc2n1Cc1cccs1 | > 20 µM (inactive)
18 | O=C(c1csnn1)N1CCC2(CC1)CCN(c1ccccn1)CC2 | > 20 µM (inactive)
19 | COCCn1c(=O)c(-c2ccccc2)nc2cnc(OCc3ccccc3)nc21 | > 20 µM (inactive)
20 | c1cncc(-c2cncnc2NC2CCNCC2)c1 | > 20 µM (inactive)
21 | O=C(c1cnccn1)N1CCC2(CC1)CN(c1ccccc1)C2 | > 20 µM (inactive)
22 | N#Cc1cccc(NC(=O)N2CCCC3(CCN(C(=O)c4cnccn4)CC3)C2)c1 | > 20 µM (inactive)
23 | N#Cc1cccc(NC(=O)N2CC[C@@]3(CCCN(C(=O)c4ccco4)C3)C2)c1 | > 20 µM (inactive)
24 | CN(C)C(=O)c1ccc(-c2nccc(NCc3cccnc3)n2)cc1 | > 20 µM (inactive)
25 | COc1ncc2nc(-c3ccc(Cl)cc3)c(=O)n(C[C@H]3CCCO3)c2n1 | > 20 µM (inactive)
